Assay results from the supplement of paper PMC6897291.
Structures can show the parent of a compound that is named as a salt.

What was measured:
[1] = system: RIVA; assay: growth inhibition by drug plus 177Lu-lilotomab satetraxetan (1 - RLU/untreated control) (fraction); higher = stronger inhibition; conditions: 177Lu-lilotomab satetraxetan 0.5 ug/ml
Outline: (§1)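 RIVA or U-2932 cells were left untreated or pretreated for 18 h with a radiolabelled anti-CD37 antibody conjugate (~600 MBq/mg) at 0.5 µg/ml for RIVA or 1 µg/ml for U-2932. The cells were then washed and seeded at 3,000 cells/well on plates pre-printed with the Selleck Cambridge Cancer Compound library, dosed at 10/100 nM for RIVA and 10/1,000 nM for U-2932. From day 3, RealTime-Glo luminescence was read daily after 1 h at 37°C. Growth inhibition was taken as one minus RLU over the mean of the untreated no-drug wells, of which there were 48 per plate.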

[2] = system: U-2932; assay: growth inhibition by drug alone (1 - RLU/untreated control) (fraction); higher = stronger inhibition; conditions: 177Lu-lilotomab satetraxetan 0 ug/ml
Outline: as §1

[3] = system: RIVA; assay: as above; conditions: 177Lu-lilotomab satetraxetan 0 ug/ml
Outline: as §1

[4] = system: U-2932; assay: growth inhibition by drug plus 177Lu-lilotomab satetraxetan (1 - RLU/untreated control) (fraction); higher = stronger inhibition; conditions: 177Lu-lilotomab satetraxetan 1 ug/ml
Outline: as §1

Row | Structure (SMILES) | growth inhibition by drug plus 177Lu-lilotomab satetraxetan ([1]; 100 nM, time (day): 5) | growth inhibition by drug plus 177Lu-lilotomab satetraxetan ([1]; 100 nM, time (day): 6) | growth inhibition by drug alone ([2]; 10 nM, time (day): 3) | growth inhibition by drug alone ([2]; 10 nM, time (day): 4) | growth inhibition by drug alone ([2]; 10 nM, time (day): 5) | growth inhibition by drug alone ([2]; 10 nM, time (day): 6) | growth inhibition by drug alone ([2]; 1000 nM, time (day): 3) | growth inhibition by drug alone ([2]; 1000 nM, time (day): 4) | growth inhibition by drug alone ([2]; 1000 nM, time (day): 5) | growth inhibition by drug alone ([2]; 1000 nM, time (day): 6) | growth inhibition by drug alone ([3]; 10 nM, time (day): 3) | growth inhibition by drug alone ([3]; 10 nM, time (day): 4) | growth inhibition by drug alone ([3]; 10 nM, time (day): 5) | growth inhibition by drug alone ([3]; 10 nM, time (day): 6) | growth inhibition by drug alone ([3]; 100 nM, time (day): 3) | growth inhibition by drug alone ([3]; 100 nM, time (day): 4) | growth inhibition by drug alone ([3]; 100 nM, time (day): 5) | growth inhibition by drug alone ([3]; 100 nM, time (day): 6) | growth inhibition by drug plus 177Lu-lilotomab satetraxetan ([4]; 10 nM, time (day): 3) | growth inhibition by drug plus 177Lu-lilotomab satetraxetan ([4]; 10 nM, time (day): 4) | growth inhibition by drug plus 177Lu-lilotomab satetraxetan ([4]; 10 nM, time (day): 5) | growth inhibition by drug plus 177Lu-lilotomab satetraxetan ([4]; 10 nM, time (day): 6) | growth inhibition by drug plus 177Lu-lilotomab satetraxetan ([4]; 1000 nM, time (day): 3) | growth inhibition by drug plus 177Lu-lilotomab satetraxetan ([4]; 1000 nM, time (day): 4) | growth inhibition by drug plus 177Lu-lilotomab satetraxetan ([4]; 1000 nM, time (day): 5) | growth inhibition by drug plus 177Lu-lilotomab satetraxetan ([4]; 1000 nM, time (day): 6) | growth inhibition by drug plus 177Lu-lilotomab satetraxetan ([1]; 10 nM, time (day): 3) | growth inhibition by drug plus 177Lu-lilotomab satetraxetan ([1]; 10 nM, time (day): 4) | growth inhibition by drug plus 177Lu-lilotomab satetraxetan ([1]; 10 nM, time (day): 5) | growth inhibition by drug plus 177Lu-lilotomab satetraxetan ([1]; 10 nM, time (day): 6) | growth inhibition by drug plus 177Lu-lilotomab satetraxetan ([1]; 100 nM, time (day): 3) | growth inhibition by drug plus 177Lu-lilotomab satetraxetan ([1]; 100 nM, time (day): 4)
1 | CCCCc1nc2cc(/C=C/C(=O)NO)ccc2n1CCN(CC)CC [SB939 (Pracinostat)] | 0.868 | 0.876 | – | – | – | – | – | – | – | – | – | – | – | – | – | – | – | – | – | – | – | – | – | – | – | – | – | – | – | – | – | –
2 | CC/C(=C(\c1ccccc1)c1ccc(OCCN(C)C)cc1)c1ccccc1 [Tamoxifen Citrate (Nolvadex)] | 0.788 | 0.802 | 0.0699 | 0.0582 | -0.0313 | -0.0576 | 0.106 | 0.0715 | -0.0226 | 0.0641 | 0.0612 | 0.0931 | 0.0782 | -0.0872 | 0.551 | 0.381 | 0.352 | 0.322 | 0.0801 | 0.126 | 0.2 | 0.206 | 0.075 | 0.103 | 0.172 | 0.27 | 0.602 | 0.651 | 0.667 | 0.656 | 0.78 | 0.78
3 | COc1cc(Nc2ncc3c(n2)-c2ccc(Cl)cc2C(c2c(F)cccc2OC)=NC3)ccc1C(=O)O [MLN8237 (Alisertib)] | 0.845 | 0.873 | 0.00882 | -0.00518 | -0.0513 | -0.269 | 0.101 | 0.128 | 0.153 | 0.291 | -0.00668 | -0.0776 | -0.136 | -0.266 | 0.624 | 0.553 | 0.569 | 0.599 | 0.0071 | 0.0562 | 0.0508 | 0.126 | 0.21 | 0.278 | 0.316 | 0.459 | 0.398 | 0.551 | 0.559 | 0.572 | 0.754 | 0.81
4 | CC(C)c1ccc(Cn2ccc3c4c(N)nc(NC5CC5)nc4ccc32)cc1 | 0.786 | 0.799 | 0.155 | 0.138 | 0.0759 | 0.0356 | 0.976 | 0.977 | 0.982 | 0.985 | 0.0749 | 0.155 | 0.0828 | -0.0413 | 0.639 | 0.486 | 0.491 | 0.444 | 0.151 | 0.196 | 0.261 | 0.274 | 0.982 | 0.983 | 0.986 | 0.989 | 0.658 | 0.702 | 0.716 | 0.712 | 0.787 | 0.778
5 | NC(=O)c1ccc(I)c([N+](=O)[O-])c1 [Iniparib (BSI-201)] | 0.516 | 0.523 | -0.0132 | -0.0395 | -0.0441 | -0.012 | -0.105 | -0.0771 | -0.0716 | -0.0297 | -0.235 | -0.257 | -0.288 | -0.389 | -0.378 | -0.352 | -0.395 | -0.471 | -0.0638 | -0.00415 | 0.0467 | 0.129 | -0.0685 | -0.00507 | 0.0384 | 0.191 | 0.437 | 0.491 | 0.504 | 0.513 | 0.436 | 0.495
6 | CCN[C@H]1C[C@H](C)S(=O)(=O)c2sc(S(N)(=O)=O)cc21 [Dorzolamide HCL] | 0.389 | 0.37 | -0.0781 | -0.0488 | -0.0257 | 0.0748 | 0.15 | 0.182 | 0.141 | 0.205 | -0.103 | -0.133 | -0.166 | -0.25 | -0.0335 | -0.0982 | -0.134 | -0.179 | -0.0513 | -0.0344 | -0.00192 | 0.152 | 0.0973 | 0.164 | 0.191 | 0.279 | 0.311 | 0.443 | 0.471 | 0.489 | 0.267 | 0.375
7 | CCCCCCCCc1ccc(CCC(N)(CO)CO)cc1 [Fingolimod (FTY720)] | 0.474 | 0.484 | 0.0955 | 0.0585 | 0.0453 | -0.1 | 0.0228 | 0.0231 | 0.00428 | -0.0571 | 0.0298 | 0.0648 | -0.0103 | -0.296 | -0.16 | -0.13 | -0.129 | -0.231 | 0.0534 | 0.0695 | 0.13 | 0.219 | -0.0305 | 0.0614 | 0.0905 | 0.203 | 0.437 | 0.577 | 0.586 | 0.614 | 0.364 | 0.447
8 | Nc1ncn([C@H]2C[C@H](O)[C@@H](CO)O2)c(=O)n1 [Decitabine] | 0.566 | 0.53 | 0.1 | 0.0737 | -0.0105 | -0.0724 | -0.215 | 0.144 | 0.37 | 0.544 | 0.201 | 0.0484 | -0.0488 | -0.367 | 0.168 | 0.0495 | -0.00108 | -0.0694 | 0.0943 | 0.11 | 0.126 | 0.167 | 0.13 | 0.49 | 0.632 | 0.753 | 0.474 | 0.558 | 0.569 | 0.567 | 0.496 | 0.556
